The text below walks through data of the supplement of paper PMC10849652.

Of roughly 8,800 targets only a part is listed; those with a hit were picked by preference. About 0.5% of all pairs of compound and target were hits. Values without a mark were called inactive.

UniProt Q8NF37, sequence (Q8NF37 whole entry, looked up): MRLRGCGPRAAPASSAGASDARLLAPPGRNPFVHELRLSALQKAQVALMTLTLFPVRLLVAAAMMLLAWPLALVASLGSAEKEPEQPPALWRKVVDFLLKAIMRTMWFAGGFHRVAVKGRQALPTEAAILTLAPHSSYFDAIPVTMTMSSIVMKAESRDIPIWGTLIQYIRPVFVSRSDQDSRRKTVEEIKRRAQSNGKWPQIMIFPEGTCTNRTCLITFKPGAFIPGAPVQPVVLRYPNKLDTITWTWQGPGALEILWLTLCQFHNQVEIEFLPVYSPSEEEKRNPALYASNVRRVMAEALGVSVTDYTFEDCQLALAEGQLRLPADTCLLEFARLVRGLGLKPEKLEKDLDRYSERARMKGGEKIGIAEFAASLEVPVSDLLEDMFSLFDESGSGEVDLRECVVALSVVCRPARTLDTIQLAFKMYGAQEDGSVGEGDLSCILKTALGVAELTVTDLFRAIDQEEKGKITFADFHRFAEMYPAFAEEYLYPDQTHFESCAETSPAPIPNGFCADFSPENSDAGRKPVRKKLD
UniProt P53667, sequence (P53667 whole entry, looked up): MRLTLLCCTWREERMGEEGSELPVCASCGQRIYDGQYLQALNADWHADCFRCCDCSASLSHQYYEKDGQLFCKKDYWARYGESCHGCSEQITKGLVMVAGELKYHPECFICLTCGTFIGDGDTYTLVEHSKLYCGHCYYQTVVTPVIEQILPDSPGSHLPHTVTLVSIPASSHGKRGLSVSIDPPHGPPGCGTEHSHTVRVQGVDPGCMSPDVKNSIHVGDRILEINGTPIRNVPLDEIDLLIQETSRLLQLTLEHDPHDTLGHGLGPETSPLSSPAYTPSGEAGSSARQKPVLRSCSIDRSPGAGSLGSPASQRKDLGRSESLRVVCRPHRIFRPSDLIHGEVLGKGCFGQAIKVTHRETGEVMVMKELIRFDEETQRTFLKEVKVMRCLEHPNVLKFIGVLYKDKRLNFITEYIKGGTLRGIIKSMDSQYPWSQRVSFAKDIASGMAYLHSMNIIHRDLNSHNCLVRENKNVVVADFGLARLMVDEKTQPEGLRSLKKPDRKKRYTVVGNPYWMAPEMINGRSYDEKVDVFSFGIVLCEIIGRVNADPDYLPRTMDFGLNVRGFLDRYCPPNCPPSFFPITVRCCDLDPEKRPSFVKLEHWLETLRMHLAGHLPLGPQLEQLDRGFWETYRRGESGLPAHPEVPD
UniProt Q5SRI9, sequence (Q5SRI9 whole entry, looked up): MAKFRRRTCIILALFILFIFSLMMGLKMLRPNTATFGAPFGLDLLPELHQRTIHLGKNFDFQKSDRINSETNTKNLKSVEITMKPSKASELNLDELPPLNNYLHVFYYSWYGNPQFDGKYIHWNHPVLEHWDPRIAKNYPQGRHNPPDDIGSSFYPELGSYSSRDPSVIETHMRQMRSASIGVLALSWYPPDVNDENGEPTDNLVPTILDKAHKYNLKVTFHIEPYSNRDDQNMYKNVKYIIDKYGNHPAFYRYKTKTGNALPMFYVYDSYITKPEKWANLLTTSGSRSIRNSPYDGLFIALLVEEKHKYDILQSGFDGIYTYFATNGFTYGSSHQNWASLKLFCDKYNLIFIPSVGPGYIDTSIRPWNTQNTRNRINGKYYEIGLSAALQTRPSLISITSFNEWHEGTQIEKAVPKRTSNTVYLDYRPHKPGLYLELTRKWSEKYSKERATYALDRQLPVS
UniProt Q16644, sequence (Q16644 whole entry, looked up): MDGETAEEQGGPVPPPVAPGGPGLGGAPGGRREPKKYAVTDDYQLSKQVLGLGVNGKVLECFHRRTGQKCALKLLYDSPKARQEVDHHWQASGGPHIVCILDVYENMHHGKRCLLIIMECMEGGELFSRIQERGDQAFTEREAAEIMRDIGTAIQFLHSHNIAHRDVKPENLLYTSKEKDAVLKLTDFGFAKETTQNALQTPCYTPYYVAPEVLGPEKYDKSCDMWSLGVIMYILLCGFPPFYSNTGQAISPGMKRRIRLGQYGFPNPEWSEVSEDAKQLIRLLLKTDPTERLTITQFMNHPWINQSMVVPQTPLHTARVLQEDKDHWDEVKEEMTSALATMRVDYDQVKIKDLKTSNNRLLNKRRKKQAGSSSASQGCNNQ
UniProt Q9BTT4, sequence (Q9BTT4 whole entry, looked up): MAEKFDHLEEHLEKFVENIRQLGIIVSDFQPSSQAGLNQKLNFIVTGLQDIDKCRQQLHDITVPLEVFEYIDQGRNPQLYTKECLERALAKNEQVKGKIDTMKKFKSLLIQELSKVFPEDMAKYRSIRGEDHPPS
UniProt Q8N5J2, sequence (Q8N5J2 whole entry, looked up): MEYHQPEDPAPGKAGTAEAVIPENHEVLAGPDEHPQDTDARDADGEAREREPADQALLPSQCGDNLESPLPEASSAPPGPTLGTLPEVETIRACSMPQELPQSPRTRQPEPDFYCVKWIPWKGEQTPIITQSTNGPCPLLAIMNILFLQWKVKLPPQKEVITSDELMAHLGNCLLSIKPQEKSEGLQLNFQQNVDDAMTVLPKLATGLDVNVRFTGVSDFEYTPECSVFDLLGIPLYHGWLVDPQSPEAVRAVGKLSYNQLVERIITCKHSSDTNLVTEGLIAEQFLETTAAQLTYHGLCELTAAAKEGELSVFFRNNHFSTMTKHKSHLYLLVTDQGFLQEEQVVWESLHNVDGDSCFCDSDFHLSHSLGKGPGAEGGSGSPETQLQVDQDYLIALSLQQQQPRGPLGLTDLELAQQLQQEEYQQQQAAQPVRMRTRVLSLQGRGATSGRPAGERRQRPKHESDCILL
UniProt Q12851, sequence (Q12851 whole entry, looked up): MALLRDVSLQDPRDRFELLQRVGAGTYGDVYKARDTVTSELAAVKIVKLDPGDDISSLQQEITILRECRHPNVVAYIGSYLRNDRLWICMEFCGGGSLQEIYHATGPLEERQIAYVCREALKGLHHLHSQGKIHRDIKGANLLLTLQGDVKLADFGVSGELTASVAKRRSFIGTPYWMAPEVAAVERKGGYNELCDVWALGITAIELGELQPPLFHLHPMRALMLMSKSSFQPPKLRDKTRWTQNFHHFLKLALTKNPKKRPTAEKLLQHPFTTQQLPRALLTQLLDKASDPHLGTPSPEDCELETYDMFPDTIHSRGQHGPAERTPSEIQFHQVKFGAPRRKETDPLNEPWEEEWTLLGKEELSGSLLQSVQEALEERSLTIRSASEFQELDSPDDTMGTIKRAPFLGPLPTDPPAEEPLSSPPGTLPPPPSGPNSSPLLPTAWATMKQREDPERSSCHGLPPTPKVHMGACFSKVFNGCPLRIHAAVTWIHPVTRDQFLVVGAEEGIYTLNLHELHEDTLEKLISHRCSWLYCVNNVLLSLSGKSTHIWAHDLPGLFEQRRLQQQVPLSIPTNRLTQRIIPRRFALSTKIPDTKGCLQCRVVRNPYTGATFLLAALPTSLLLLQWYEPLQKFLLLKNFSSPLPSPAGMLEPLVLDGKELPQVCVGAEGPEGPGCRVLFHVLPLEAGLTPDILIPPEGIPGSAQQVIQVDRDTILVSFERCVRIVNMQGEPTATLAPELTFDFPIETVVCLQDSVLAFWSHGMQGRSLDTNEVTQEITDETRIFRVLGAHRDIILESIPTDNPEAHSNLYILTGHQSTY
UniProt P27816, sequence (P27816 whole entry, looked up): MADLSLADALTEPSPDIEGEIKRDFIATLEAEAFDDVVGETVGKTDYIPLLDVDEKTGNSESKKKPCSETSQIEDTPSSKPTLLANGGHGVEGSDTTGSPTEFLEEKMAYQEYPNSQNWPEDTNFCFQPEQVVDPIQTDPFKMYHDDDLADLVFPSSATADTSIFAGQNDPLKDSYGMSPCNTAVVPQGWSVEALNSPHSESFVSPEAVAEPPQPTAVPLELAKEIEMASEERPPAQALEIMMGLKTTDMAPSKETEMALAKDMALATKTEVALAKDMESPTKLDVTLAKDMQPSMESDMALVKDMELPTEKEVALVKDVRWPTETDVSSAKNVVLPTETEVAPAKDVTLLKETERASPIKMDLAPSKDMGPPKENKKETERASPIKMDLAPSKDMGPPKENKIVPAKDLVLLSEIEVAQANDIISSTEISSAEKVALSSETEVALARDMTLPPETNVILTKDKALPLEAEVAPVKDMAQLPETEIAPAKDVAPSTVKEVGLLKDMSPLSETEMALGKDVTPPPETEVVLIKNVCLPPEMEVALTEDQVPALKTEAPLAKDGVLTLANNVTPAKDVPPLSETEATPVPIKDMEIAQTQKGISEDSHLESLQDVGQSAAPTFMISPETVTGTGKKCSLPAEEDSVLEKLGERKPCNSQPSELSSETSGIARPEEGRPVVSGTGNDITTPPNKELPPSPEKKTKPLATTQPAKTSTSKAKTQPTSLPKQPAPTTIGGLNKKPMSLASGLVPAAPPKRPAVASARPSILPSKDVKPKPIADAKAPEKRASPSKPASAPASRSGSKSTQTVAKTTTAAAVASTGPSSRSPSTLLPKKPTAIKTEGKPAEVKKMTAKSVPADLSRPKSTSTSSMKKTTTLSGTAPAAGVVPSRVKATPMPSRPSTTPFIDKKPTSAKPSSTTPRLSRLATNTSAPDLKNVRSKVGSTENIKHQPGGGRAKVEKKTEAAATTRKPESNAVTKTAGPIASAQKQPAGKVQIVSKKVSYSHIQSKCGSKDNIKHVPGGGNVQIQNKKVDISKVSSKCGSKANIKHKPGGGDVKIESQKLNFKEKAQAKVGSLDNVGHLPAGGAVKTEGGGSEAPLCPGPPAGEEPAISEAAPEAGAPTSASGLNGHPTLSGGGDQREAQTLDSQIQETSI
UniProt P27361, sequence (P27361 whole entry, looked up): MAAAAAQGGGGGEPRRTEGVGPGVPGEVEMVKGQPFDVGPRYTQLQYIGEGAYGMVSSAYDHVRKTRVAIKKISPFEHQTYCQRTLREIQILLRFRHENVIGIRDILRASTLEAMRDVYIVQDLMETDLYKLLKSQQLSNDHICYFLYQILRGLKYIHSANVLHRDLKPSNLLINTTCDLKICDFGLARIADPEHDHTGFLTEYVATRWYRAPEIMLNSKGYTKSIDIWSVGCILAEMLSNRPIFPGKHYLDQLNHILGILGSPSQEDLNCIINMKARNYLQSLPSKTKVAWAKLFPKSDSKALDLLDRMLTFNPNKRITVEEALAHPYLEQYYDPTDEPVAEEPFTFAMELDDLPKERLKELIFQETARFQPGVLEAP

Compound in one assay: CC1=CC=C(C=C1)SC2=C3C=C(SC3=CN=C2)C(=O)N
Kind of assay: log2 fold change, soluble protein after heating vs DMSO (PISA); higher = thermal stabilisation; K562 lysate, 10 uM; active = over 0.2 and 3.5 SD of the protein, either way, in both replicates (recomputed). In a few lines:
(§1)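 Quantification was by TMTpro 16plex LC-MS/MS with equalised channel sums, applied to the supernatant after 21,000xg for 90 min. Samples were crude K562 extract at 1 mg/mL protein in PBS pH 7.4 with 1 mM MgCl2, treated with 10 μM compound for 30 min, heated for 3 min across 48°C-58°C, pooled and brought to 0.5% NP-40 at 4°C. Values are log-two fold changes in thermal stability relative to solvent controls, from duplicates.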
On to MAP4K2 (UniProt Q12851), for which the log2 fold change was -0.207.

As for LIMK1 (UniProt P53667), the log2 fold change is -0.148.

As for MCUB (UniProt Q9NWR8), the log2 fold change was 0.204.

Take METTL21A (UniProt Q8WXB1): the log2 fold change is -0.032.

Regarding MINDY1 isoform 3 (UniProt Q8N5J2), the log2 fold change is 0.065.

In the case of MAP4 isoform 5 (UniProt P27816), the log2 fold change was 0.047.

On to MAPKAPK3 (UniProt Q16644), for which the log2 fold change was 0.033.

As for LPCAT1 (UniProt Q8NF37), the log2 fold change was -0.019.

For the target MANEA (UniProt Q5SRI9), the log2 fold change is 0.068.

Consider MRPL30 isoform 2 (UniProt Q8TCC3), for which the log2 fold change was 0.087.

On to KRIT1 (UniProt O00522), for which the log2 fold change was -0.095.

Turning to LTN1 isoform 3 (UniProt O94822), the log2 fold change was 0.019.

For MAPK8 isoform 3 (UniProt P45983), the log2 fold change was -0.012.

On to MED10 (UniProt Q9BTT4), for which the log2 fold change was 0.074.

Regarding MAP3K4 (UniProt Q9Y6R4), the log2 fold change was -0.027.

MAP4K4 isoform 6 (UniProt O95819): the log2 fold change was 0.037.

Compound in the next assay: CCCS(=O)(=O)Nc1ccc(F)c(C(=O)c2c[nH]c3ncc(-c4ccc(Cl)cc4)cc23)c1F [vemurafenib]
The assay is described as above. In a few lines: as §1
As for MCMBP isoform 2 (UniProt Q9BTE3), the log2 fold change is -0.039.

Regarding MAP4K5 (UniProt Q9Y4K4), the log2 fold change is 0.185.

Take MACO1 (UniProt Q8N5G2): the log2 fold change is -0.114.

With KLHL12 isoform 2 (UniProt Q53G59), the log2 fold change is 0.038.

In the case of LSS (UniProt P48449), the log2 fold change is 0.016.

In the case of KIF4B (UniProt Q2VIQ3), the log2 fold change is -0.026.

For MAP7D3 (UniProt Q8IWC1), the log2 fold change was -0.153.

With MITD1 (UniProt Q8WV92), the log2 fold change is 0.044.

For the target MED14 (UniProt O60244), the log2 fold change is -0.078.

Take LIMK2 isoform 3 (UniProt P53671): the log2 fold change was 0.031.

For LAMP1 (UniProt P11279), the log2 fold change is -0.009.

With MAPK3 (UniProt P27361), the log2 fold change was 0.013.

As for MRPL35 (UniProt Q9NZE8), the log2 fold change is 0.091.

For the target MAST2 (UniProt Q6P0Q8), the log2 fold change was 0.134.

Turning to MGST3 (UniProt O14880), the log2 fold change was 0.012.

For the target MAPK14 (UniProt Q16539), the log2 fold change was 0.175.

In the case of LRRC7 (UniProt Q96NW7), the log2 fold change was 0.112.

For the target MIF4GD isoform 3 (UniProt A9UHW6), the log2 fold change is 0.016.

On to MAP4K2 (UniProt Q12851), for which the log2 fold change is 0.198.

As to LIMK1 (UniProt P53667), the log2 fold change was 0.234.

For the target MINDY1 isoform 3 (UniProt Q8N5J2), the log2 fold change is -0.049.

Regarding MAP4 isoform 5 (UniProt P27816), the log2 fold change was -0.019.

Take MAPKAPK3 (UniProt Q16644): the log2 fold change was -0.02.

LPCAT1 (UniProt Q8NF37): the log2 fold change was -0.009.

For MANEA (UniProt Q5SRI9), the log2 fold change is 0.035.

For KRIT1 (UniProt O00522), the log2 fold change is -0.084.

LTN1 isoform 3 (UniProt O94822): the log2 fold change was 0.005.

In the case of MAPK8 isoform 3 (UniProt P45983), the log2 fold change is 0.06.

Turning to MED10 (UniProt Q9BTT4), the log2 fold change was 0.037.

As to MAP3K4 (UniProt Q9Y6R4), the log2 fold change is 0.006.

Compound in a further assay: CCCS(=O)(=O)Nc1ccc(F)c(C(=O)c2c[nH]c3ncc(Cl)cc23)c1F
The description is as above. In a few lines: as §1
As for MCMBP isoform 2 (UniProt Q9BTE3), the log2 fold change was 0.081.

In the case of MAP4K5 (UniProt Q9Y4K4), the log2 fold change is -0.011.

As to MACO1 (UniProt Q8N5G2), the log2 fold change is -0.003.

As to LEPROT (UniProt O15243), the log2 fold change is 0.112.

As to KLHL12 isoform 2 (UniProt Q53G59), the log2 fold change was 0.061.

For LSS (UniProt P48449), the log2 fold change was -0.009.

Turning to KIF4B (UniProt Q2VIQ3), the log2 fold change is 0.047.

Consider MRPL27 (UniProt Q9P0M9), for which the log2 fold change is -0.051.

As to MED25 isoform 3 (UniProt Q71SY5), the log2 fold change is 0.018.

As to MAP7D3 (UniProt Q8IWC1), the log2 fold change was -0.039.

For MITD1 (UniProt Q8WV92), the log2 fold change is 0.001.

With MED14 (UniProt O60244), the log2 fold change is 0.003.

LIMK2 isoform 3 (UniProt P53671): the log2 fold change is 0.046.

As to LAMP1 (UniProt P11279), the log2 fold change was 0.02.

Regarding MAPK3 (UniProt P27361), the log2 fold change is -0.024.

Turning to MRPL35 (UniProt Q9NZE8), the log2 fold change is -0.001.

For MAN2B2 (UniProt Q9Y2E5), the log2 fold change was -0.028.

Take MAST2 (UniProt Q6P0Q8): the log2 fold change was -0.062.

Consider MGST3 (UniProt O14880), for which the log2 fold change was 0.01.

For the target MAPK14 (UniProt Q16539), the log2 fold change was 0.081.

On to LRRC7 (UniProt Q96NW7), for which the log2 fold change was -0.024.

Turning to MIF4GD isoform 3 (UniProt A9UHW6), the log2 fold change is 0.009.

MME (UniProt P08473): the log2 fold change was -0.092.

Take MAP4K2 (UniProt Q12851): the log2 fold change is -0.038.

Turning to LIMK1 (UniProt P53667), the log2 fold change was 0.179.

On to MCUB (UniProt Q9NWR8), for which the log2 fold change is -0.175.

With METTL21A (UniProt Q8WXB1), the log2 fold change is 0.04.

For the target MINDY1 isoform 3 (UniProt Q8N5J2), the log2 fold change was -0.26.

For the target MAP4 isoform 5 (UniProt P27816), the log2 fold change was -0.035.

With MAPKAPK3 (UniProt Q16644), the log2 fold change is -0.018.

Regarding LPCAT1 (UniProt Q8NF37), the log2 fold change is 0.07.

Turning to MANEA (UniProt Q5SRI9), the log2 fold change was -0.019.

Regarding MRPL30 isoform 2 (UniProt Q8TCC3), the log2 fold change is 0.002.

As for KRIT1 (UniProt O00522), the log2 fold change was 0.051.

Take LTN1 isoform 3 (UniProt O94822): the log2 fold change was 0.022.

On to MAPK8 isoform 3 (UniProt P45983), for which the log2 fold change was 0.022.

Turning to MED10 (UniProt Q9BTT4), the log2 fold change is 0.

MAP3K4 (UniProt Q9Y6R4): the log2 fold change is 0.007.

In the case of MAP4K4 isoform 6 (UniProt O95819), the log2 fold change is 0.073.
